Screens deposited in PubChem BioAssay by National Center for Advancing Translational Sciences (NCATS).
A selection: hits, their analogues and other compounds. The true share with any hit is near 0.74%.
TSHR antagonist: human thyrotropin receptor antagonism; TSHR-expressing cells, TSH-stimulated cAMP HTRF, 2 h; hits give low values; activity change, negative = inhibition, % at 11.5 µM; 330,000 compounds, 0.2% hits; P16473;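 active = activity change below a set negative limit, meaning inhibition stronger than a set level, cut at about -70% in these data; inconclusive = activity change between two set negative limits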; also: % is scaled to controls: 0 for no effect and ±100 for the full control effect
Target sequence (P16473 whole entry, looked up): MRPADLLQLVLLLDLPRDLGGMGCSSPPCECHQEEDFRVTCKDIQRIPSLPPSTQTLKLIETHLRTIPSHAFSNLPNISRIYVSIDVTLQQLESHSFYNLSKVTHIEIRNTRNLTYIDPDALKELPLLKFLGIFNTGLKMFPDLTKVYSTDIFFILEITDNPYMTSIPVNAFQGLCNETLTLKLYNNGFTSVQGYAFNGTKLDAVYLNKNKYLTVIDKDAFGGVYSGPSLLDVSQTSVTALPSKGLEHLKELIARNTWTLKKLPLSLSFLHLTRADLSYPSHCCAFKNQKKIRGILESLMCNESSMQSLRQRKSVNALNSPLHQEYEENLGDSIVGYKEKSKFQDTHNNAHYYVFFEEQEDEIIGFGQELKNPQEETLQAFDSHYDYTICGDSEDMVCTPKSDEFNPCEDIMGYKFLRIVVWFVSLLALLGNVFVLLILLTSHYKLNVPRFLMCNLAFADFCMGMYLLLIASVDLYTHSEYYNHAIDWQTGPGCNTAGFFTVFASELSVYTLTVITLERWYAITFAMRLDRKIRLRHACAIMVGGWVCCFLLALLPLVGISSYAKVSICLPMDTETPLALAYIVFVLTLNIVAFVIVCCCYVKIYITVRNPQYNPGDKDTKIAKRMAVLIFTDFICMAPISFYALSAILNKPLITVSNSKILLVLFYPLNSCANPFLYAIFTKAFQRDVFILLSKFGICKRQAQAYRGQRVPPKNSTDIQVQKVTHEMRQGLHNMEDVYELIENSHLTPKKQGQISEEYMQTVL
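Freshly harvested TSHR cells receive pin-tooled compound, then EC80 TSH at 4nM final. After 2 hours at 37 deg C, antibody in lysis buffer and cAMP-d2 are added; 30 minutes at ambient temperature precede the HTRF read.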
CCT chaperon mod: changes cytosolic chaperonin activity | purified chaperonin ATPase assay, HTRF ADP detection, 30 min | activity change, % (test concentration not listed), hits read low | 360,000 compounds, 0.3% hits; in the data active = activity change below about -30%; also: % is scaled to controls: 0 for no effect and ±100 for the full control effect
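ATPase activity: ADP formed was measured by HTRF Transcreener (665/615 nm ratio) after 30 min at 37 deg C with 10 uM ATP. Compounds screened at one 76 uM concentration against 40 or 20 nM TRiC in Tris pH 7.4/KCl/MgCl2/DTT buffer.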
Akt phos inh: blocks phosphorylation of Akt; 360,000 compounds, 0.32% hits; AID 651550; activity change, % for hits at 50 µM; Neuro2A IGF-stimulated pAkt S473 HTRF, 20 min; hits give low values; in the data active = activity change below about -80%; inconclusive = mostly about -51% to -80%; also: % is scaled to controls: 0 for no effect and ±100 for the full control effect
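Neuro2A cells (4,500/well, DMEM with 0.5% FBS) were treated with compound at a single 50 µM final concentration, stimulated with 6 nM IGF for 20 min at 37 °C, and lysed. Phospho-Akt Ser473 was read by HTRF as 665/615 ratio ×10^4.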
TCR act: T cell receptor activation; Potency, µM (doses to about 9.22 µM), inactives show at the highest dose activation of IL-2 secretion, hits mostly activators; AID 504894; 330,000 tested, under 10 active; primary human leukocytes, anti-CD3, IL-2 HTRF, 48 h; active = well fitted activation curve with a large enough effect; inconclusive = small, poorly fitted or top-dose-only effect, or another doubt; inactive = no such curve, though single readings can be large or run the other way; also: % of control where 0% means no effect
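Using a-CD3 beads without co-stimulation, primary human leukocytes were exposed to compounds for 48 hr. An HTRF IL-2 kit measured the cytokine, with europium-to-d2 energy transfer producing emission at 665nm upon 320nm excitation.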
* = called active by the depositor; [ ] = another dose, or the depositor's remark.

Screening COc1ccc(N/N=C(/Oc2ccc([N+](=O)[O-])cc2)C(C)=O)cc1 returned TSHR antagonist 12, CCT chaperon mod 0, Akt phos inh -114%* and TCR act -3%[46.1 µM].
For O=C(NC(c1ccccc1)c1cnccn1)C1CCN(CCOc2ccc(Cl)cc2Cl)CC1 (stereo not given) the results were CCT chaperon mod -1.
Screening CC1=C(C(=O)OCC(Cl)(Cl)Cl)N2C(=O)C(NC(=O)Cc3ccccc3)C2SC1 (stereo not given) returned TSHR antagonist -77*, CCT chaperon mod -2, Akt phos inh inactive and TCR act -4%.
For COC(=O)c1c(NC(=O)c2cccc(S(=O)(=O)N3CCN(C)CC3)c2)sc(C)c1C the results were TSHR antagonist -2, CCT chaperon mod -8, Akt phos inh inactive and TCR act 4%.
For Cc1ccc(NC(=O)CSc2nnc(CSc3nc(C)cc(C)n3)n2Cc2ccco2)c(C)c1 the results were TSHR antagonist 4, CCT chaperon mod 1, Akt phos inh inactive and TCR act 0%.
`NC(=O)CSc1nnc(Cc2csc(Nc3ccccc3)n2)n1Cc1ccccc1` gave TSHR antagonist -14, CCT chaperon mod -69*, Akt phos inh inactive and TCR act 3%.
Screening CCOC(=O)CSc1nc(C(C)C)nc2ccccc12 returned TSHR antagonist -9, CCT chaperon mod -43*, Akt phos inh inactive and TCR act -5%.
For Cc1cc(C)c(NC(=O)C2CCCN2C)c(C)c1 (stereo not given) the results were TSHR antagonist -6, CCT chaperon mod 1, Akt phos inh -101%* and TCR act -8%.
`CSc1nc(-c2ccccc2)nn1S(=O)(=O)c1ccc(Cl)cc1` gave TSHR antagonist 10, CCT chaperon mod -1, Akt phos inh inconclusive and TCR act 0%.
CCC(=O)c1cn(CC(=O)NCc2ccco2)c2ccccc12 was read as CCT chaperon mod -2, Akt phos inh inactive and TCR act -4%.
For CC1=C(C(=O)N2CCOCC2)CC(CC(=O)NC2CCCCC2)C(=O)N1Cc1ccccc1 (stereo not given) the results were CCT chaperon mod 0 and Akt phos inh inactive.
Screening Cc1ccc(NC(=O)CSc2nc3ncc(Br)cc3[nH]2)cc1C returned TSHR antagonist -88*, CCT chaperon mod 0, Akt phos inh inactive and TCR act -3%.
Screening Cc1ccc(C2/C(=C(/O)c3ccc(Cl)cc3)C(=O)C(=O)N2CC2CCCO2)o1 (stereo not given) returned TSHR antagonist -11, CCT chaperon mod -1, Akt phos inh inactive and TCR act -5%.
For Cc1cc(C=O)sc1[B-](F)(F)F the results were CCT chaperon mod -4, Akt phos inh inactive and TCR act -6%.
O=C(Cc1ccccc1Cl)Nc1ccc(S(=O)(=O)Nc2nccs2)cc1 was read as TSHR antagonist 5, CCT chaperon mod -2, Akt phos inh inactive and TCR act -2%.
`Cc1ccc(CNC(=O)CCS(=O)(=O)c2cc3c(cc2Cl)NC(=O)CO3)cc1` gave TSHR antagonist -8, CCT chaperon mod 1, Akt phos inh inactive and TCR act -3%.
Screening COCCCNC(=O)c1c(-c2ccccc2)noc1C returned TSHR antagonist 1, CCT chaperon mod -1 and TCR act -2%.
`Cc1ccc(C)c(NC(=O)CSc2nnc(CSc3nc(C)cc(C)n3)n2Cc2ccco2)c1` gave TSHR antagonist -13, CCT chaperon mod -2, Akt phos inh -91%* and TCR act 2%.
CCOC(=O)c1cc2c(C(F)(F)F)cc(-c3cccnc3)nc2o1 was read as TSHR antagonist 1, CCT chaperon mod -32*, Akt phos inh -112%* and TCR act -2%.
For COC(=O)c1sc(-c2ccc(Cl)cc2)cc1N the results were TSHR antagonist -8, CCT chaperon mod -40*, Akt phos inh inactive and TCR act 5%.
`COc1cc(CNCCCN2CCOCC2)cc(Cl)c1OCC(=O)NC(C)(C)C` gave TSHR antagonist 7, CCT chaperon mod -2, Akt phos inh inactive and TCR act 2%.
O=C(c1ccccc1)c1c[nH]c(C(=O)NNc2ccccc2)c1 was read as TSHR antagonist -10, CCT chaperon mod -6, Akt phos inh inactive and TCR act -4%.
`O=C(Cn1cc(C(=O)c2ccco2)c2ccccc21)NCc1ccco1` gave TSHR antagonist 14, CCT chaperon mod 0, Akt phos inh -105%* and TCR act 1%.
`COc1ccc(C)cc1S(=O)(=O)n1c([N+](=O)[O-])cnc1C` gave TSHR antagonist -4, CCT chaperon mod -79*, Akt phos inh inactive and TCR act -10%.
`Cc1ccc(CNC(=O)CNC(=O)c2ccc(C(C)(C)C)cc2)n1C` gave CCT chaperon mod 0, Akt phos inh inactive and TCR act -4%.
CCOC(=O)CN1C(=O)C(C)(C)Oc2ccc(C(=O)NC(C)(C)CC)cc21 was read as TSHR antagonist 3, CCT chaperon mod -2, Akt phos inh -111%* and TCR act 1%.
Screening Cc1cc(Cn2cnc3c2C[C@@H](C(=O)O)N(C(=O)C(c2ccccc2)c2ccccc2)C3)ccc1N returned TSHR antagonist -18.
Screening COc1cccc(N2CCN(c3ncnc4c3[nH]c3ccc(F)cc34)CC2C)c1 (stereo not given) returned TSHR antagonist -105*, CCT chaperon mod 0 and TCR act 7%.
COC(=O)CSc1nc2cc3c(cc2cc1C#N)OCO3 was read as TSHR antagonist -11, CCT chaperon mod -1, Akt phos inh inactive and TCR act -2%.
Screening COC(=O)c1cc(NC(=O)CSc2nc(C)cc(=O)[nH]2)cc(C(=O)OC)c1 returned TSHR antagonist -3, CCT chaperon mod -2, Akt phos inh -106%* and TCR act -1%.
`Cc1ccc(OCc2nnc(SCC(=O)O)n2-c2ccccc2)cc1` gave CCT chaperon mod 0, Akt phos inh inactive and TCR act 5%.
`O=S(=O)(Nc1ccc(O)c(Sc2nc3ccccc3s2)c1)c1cccc2ccccc12` gave TSHR antagonist -88*, CCT chaperon mod -2, Akt phos inh inactive and TCR act -8%[46.1 µM].
For COc1ccc(OCC(=O)Nc2cc(OC)cc(OC)c2)cc1 the results were TSHR antagonist 1, CCT chaperon mod -46*, Akt phos inh inactive and TCR act -6%.
For CC(OC(=O)CN(C)S(=O)(=O)c1ccc(Cl)cc1)C(=O)Nc1cccc(Cl)c1 (stereo not given) the results were TSHR antagonist -9, CCT chaperon mod 2, Akt phos inh -98%* and TCR act 0%.
COc1ccc(-n2nc(C(=O)NCC(=O)Nc3cc(OC)c(OC)c(OC)c3)c3ccccc3c2=O)cc1OC was read as TSHR antagonist -117*, CCT chaperon mod 2, Akt phos inh inactive and TCR act 2%.
